High-throughput results as filed in PubChem BioAssay.
HCMV antiviral – inhibitors of human cytomegalovirus. HFF cells, HCMV-luciferase reporter, 72 h; hits give low values. activity change, negative = inhibition, % at 57.5 µM. 410,000 tested, 4.5% active. AID 1259415; in the data active = activity change below about -60%; inconclusive = no clear call, values can overlap the other calls; inactive = above about -39%
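Screen run at 2 compound doses on HFFs infected with reporter HCMV, MOI 1 PFU/cell. Luciferase activity from cell lysates at 72 h post infection gave inhibition relative to buffer-only and Salinomycin wells.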
HCV inhibitor – HCV inhibition; Huh7.5.1 HCVcc-Cre infection, luciferase reporter, 44 h; Potency, µM (doses to about 41.8 µM), usual class: inhibitors; 340,000 tested, 3.4% active
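Whole-lifecycle infectious HCVcc-Cre system; cells 1,000/well, compound then virus (~0.5 moi) added 4 h after plating, 44 h culture. Luciferase read 15 sec following 15 min substrate incubation, room temp.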
Pf growth 48h – P. falciparum growth inhibition at 48 hours (one generation); P. falciparum luciferase growth in erythrocytes, 48 h; Potency, µM (series often up to 28.7 µM), most hits filed as inhibitors; 310,000 tested, 5.9% active; AID 504832
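A one-generation exposure of luciferase-tagged malaria parasites in RPMI 1640/Albumax erythrocyte culture, 37 C and 5% CO2. Inhibition is inferred from decreased luminescence after adding detection reagent.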
Cycloheximide cs – affects cycloheximide protein synthesis inhibition readout, counter-screen. cell reporter, cycloheximide protein synthesis inhibition counterscreen. max response, %. 300,000 tested, 12% active. AID 2314; in the data active = max response mostly above about 13%, no sharp cut-off; inactive = mostly below about 14%; note: read at 38.3 µM for the half of the compounds with a filed dose
Pf growth 96h – inhibits malaria parasite growth, 96 h; P. falciparum luciferase reporter growth, 96 h; Potency, µM (highest dose often 28.7 µM), most hits filed as inhibitors; 320,000 tested, 6.9% active; AID 504834
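Two-generation exposure (96 h) targets delayed-death phenotype. Reporter parasites carrying integrated firefly luciferase, in red cells at 2% hematocrit and 0.05% parasitemia final, kept at 37 C, 5% CO2; luminescence loss indicates inhibition.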
Shiga toxin inh – Shiga toxin inhibition | Vero cells, Shiga toxin protein synthesis inhibition reporter | inhibition, % at 38.7 µM | 290,000 tested, 9.2% active | AID 2315; in the data active = inhibition mostly above about 28%, no sharp cut-off; inactive = mostly below about 43%
Hits are given with their value; – = inactive; ? = inconclusive; · = no result shown; + = active, no number; ! = not confirmed by another sample; [ ] = dose if it differs, or a comment. Rows were chosen to be rich in hits. Some 21% of all compounds tested hit in one or more screens of this group. Unless noted, calls come from the whole dose curve; as a rule, active = well fitted inhibition curve with a large enough effect; inconclusive = small, poorly fitted or top-dose-only effect, or another doubt; inactive = no such curve, though single readings can be large or run the other way.

SMILES	HCMV antiviral	HCV inhibitor	Pf growth 48h	Cycloheximide cs	Pf growth 96h	Shiga toxin inh
Cc1cc(C)cc(NC(=O)CSCc2cc(=O)n3ccsc3n2)c1	–	–	–	–	–	–
COc1ccc(CN2CCC(n3nccc3NC(=O)C3CC3)CC2)cc1O	–	·	–	–	–	–
CC(C)C(=O)Nc1ccc(C(=O)Nc2ccc(Br)cc2F)cc1	–	–	–	–	–	–
CCOC(=O)N1CCC(NC(=O)CCC(=O)c2ccccc2)CC1	–	–	–	–	8.28µM	–
CC(=O)Nc1ccccc1OCCOc1ccc(Br)cc1	–	?	–	–	–	–
CN(C)/C=C(\C#N)C(=O)Nc1ccc(F)cc1	–	–	–	15.7	–	50.3
COc1ccc(-c2nnc3c4ccccc4c(C)nn23)cc1	–	–	?	28	–	–
O=C(Nc1nnc(-c2ccccc2)o1)NC1CCCCC1	–	–	11.7µM	–	3.7µM	–
CCOC(=O)c1c(NC(=O)COc2ccc(Br)cc2)sc2c1CCCC2	–	·	·	·	·	·
CC1CN(C(=O)c2ccccc2Oc2ccccc2)CC(C)O1 (stereo not drawn)	?	–	–	–	–	–
O=C(Nc1ccc(S(=O)(=O)N2CCOCC2)cc1)c1ccc(CN2CCc3ccccc3C2)cc1	·	?	12µM	–	–	–
CCN(c1ccccc1)S(=O)(=O)c1ccc(C(=O)NCC(=O)Nc2ccc(F)c(F)c2F)cc1	–	?	·	·	·	·
Cc1nn(-c2ccccc2)c(Cl)c1/C=N/NC(=O)C1COc2ccccc2O1 (stereo not drawn)	·	–	–	–	–	–
CC(=O)N=c1c(C#N)cc2c(=O)n3cccc(C)c3nc2n1Cc1ccco1	?	11.2µM	–	–	?	–
CCOC(=O)C1=C(N)OC2=C(C(=O)CCC2)C1c1ccc(C)s1 (stereo not drawn)	–	–	–	44	·	80
CSc1ccc(CCNC(=O)CN2C(=O)c3cccnc3Oc3ccc(C)cc32)cc1	+!	?	–	–	–	–
CCOc1ccc(NC(=O)CSc2nnc(Cn3cnc([N+](=O)[O-])n3)n2CC)cc1	-67	–	–	–	–	–
CC(=O)Nc1sc(N/N=C\c2ccco2)nc1-c1cccs1	–	–	?	12	?	–
O/N=C1\CCSc2ccc(F)cc21	–	–	–	33	–	58
COc1ccc(OC)c(-n2c(SCC(C)=O)nnc2-c2cccc(S(=O)(=O)N(C)C)c2)c1	–	–	·	–	12µM	–
O=C(Cn1cccc1C(=O)c1ccccc1)NCc1ccccc1Cl	–	–	–	38	–	75
O=C(CCN1C(=O)/C(=C\C=C\c2ccccc2)SC1=S)Nc1ccc(C(=O)O)cc1	–	–	–	15	–	–
CCN(CC)C(=O)Cn1cnc2c1c(=O)n(C)c(=O)n2C	–	–	–	–	·	–
CCc1ccccc1N(C)S(=O)(=O)c1cc(-c2cc(C)no2)ccc1OC	–	14µM	?	–	?	–
CCOC(=O)N1CCN(/C=C(\C#N)c2nc3ccccc3s2)CC1	–	?	–	15	–	82
SMILES	HCMV antiviral	HCV inhibitor	Pf growth 48h	Cycloheximide cs	Pf growth 96h	Shiga toxin inh
CN1CCc2nc(NC(=O)COc3ccc(C#N)cc3)sc2C1	–	–	–	–	–	–
CCNC(=O)n1cc(-n2cncn2)c(-c2ccccc2)n1	–	–	–	–	–	–
CSc1ccccc1NC(=O)Cn1nc([N+](=O)[O-])cc1C	–	–	–	–	0.185µM	–
C/C(=N\NC(=O)CC(C)C)c1ccc(Cl)c(Cl)c1	–	–	–	–	?	–
Clc1ccccc1NN(Cc1ccncc1)c1ccccc1Cl	–	·	·	·	·	·
Cc1ccc(Cl)c(NC(=O)Nc2csc3c2CCCC3)c1	–	·	·	·	·	·
O=C(Nc1ccc([N+](=O)[O-])cn1)c1cc(-c2cccc(Br)c2)nc2ccccc12	–	–	3.7µM	–	–	–
CC(C)C[C@@H]1COc2cccc(N(C)CCO)c2S(=O)(=O)N1	–	·	·	·	·	·
O=C(CCc1nc2ccccc2[nH]c1=O)OCC(=O)c1ccc(Cl)cc1	–	–	–	–	–	–
CC1(C(=O)N2CCC(CC3CC(c4cccc(Br)c4)=NO3)(C(=O)NCC3CCCCC3)CC2)CC1 (stereo not drawn)	?	–	?	–	2.9µM	–
CN(C)S(=O)(=O)N1CCN(CC(O)COc2ccc3cc(Br)ccc3c2)CC1 (stereo not drawn)	–	32µM	?	–	–	–
COc1cc2ccccc2cc1C(=O)O	–	–	–	–	·	–
COc1ccccc1C(=O)NC(=O)COC(=O)C1CC2CCCC(C1)C2=O (stereo not drawn)	–	·	–	–	–	–
Cc1cc(N2CCOCC2)n2ncc(-c3ccccc3Cl)c2n1	–	?	–	41	–	88
CCCN1C(=O)/C(=C/c2ccc(N3CCCC3)c(C)c2)NC1=S	–	?	?	19	–	50
COc1ccc2[nH]c3c4c(ccc3c2c1)C(=O)C=CC4=O	–	?	?	37.5	?	89.2
C/C(=N\NC(=O)c1c(C)nc2ccccn12)c1ccc(N2CCOCC2)cc1	–	–	–	28	–	–
Cc1ccc(NC(=O)CCc2nnc3ccc(N4CCC5(CC4)OCCO5)nn23)nc1	?	–	?	–	?	–
CCN1C(=O)/C(=C/c2ccc(N3CCCC3)cc2)NC1=S	-65	?	–	66	8.3µM	–
CC(=O)Nc1ccc(S(=O)(=O)N/N=C/c2ccc(C)s2)cc1	–	–	–	48	–	73
COc1ccc(Cl)cc1NC(=O)CN1CCN(S(=O)(=O)c2ccc(F)cc2)CC1	–	–	3.7µM	–	–	–
COc1ccc(C)cc1NC(=O)c1cc2c(s1)-c1ccccc1SC2	–	·	·	·	·	·
O=C1OC(N2C(=O)CC[C@H]2C(=O)Nc2ccc(F)c(F)c2)c2ccccc21 (stereo partly drawn)	–	–	–	–	–	–
COc1ccc2c(c1)N(C)/C(=C/c1cccc[n+]1C)S2	-99.3	3.55µM	0.37µM	–	?	–
CCN(C(=O)c1cc2cccc(OC)c2oc1=O)C1CCCCC1	–	–	?	–	1.5µM	–
